# RORg inh = blocks mouse ROR gamma transcriptional activity. Potency, µM (highest dose often 53.6 µM), without a hit: at the top dose activity change, negative = inhibition, usual class: inhibitors. AID 2551. P51450. actives 5.4% (n = 310,000). Drosophila S2 Gal4-RORgamma UAS-luciferase reporter, 20 h; also: potency is read from the fitted curve at half-maximal effect; nearly all actives have a fitted effect of over 60% in size
# Target sequence (P51450 whole entry, looked up, the tested form may be a part): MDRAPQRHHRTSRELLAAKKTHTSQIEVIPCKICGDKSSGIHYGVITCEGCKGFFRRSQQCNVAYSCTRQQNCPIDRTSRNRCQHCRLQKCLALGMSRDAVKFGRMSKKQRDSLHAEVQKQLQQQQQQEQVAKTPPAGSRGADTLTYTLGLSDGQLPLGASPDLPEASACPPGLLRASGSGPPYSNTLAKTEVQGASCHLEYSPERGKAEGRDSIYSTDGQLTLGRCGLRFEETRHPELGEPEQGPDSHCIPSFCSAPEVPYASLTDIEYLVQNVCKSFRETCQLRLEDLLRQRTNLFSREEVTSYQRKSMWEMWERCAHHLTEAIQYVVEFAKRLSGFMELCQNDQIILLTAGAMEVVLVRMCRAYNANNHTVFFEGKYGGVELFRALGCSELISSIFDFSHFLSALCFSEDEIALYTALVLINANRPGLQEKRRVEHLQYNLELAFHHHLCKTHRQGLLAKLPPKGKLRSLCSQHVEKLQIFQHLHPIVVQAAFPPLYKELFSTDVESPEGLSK
#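 Read-out: Photinus luciferase luminescence; inhibitors lower reporter signal. Insect Schneider cells with Gal4-ROR gamma fusion under metallothionein promoter, UAS reporter; 700 uM final copper sulfate induction, 20 hr, ambient temperature.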
# IL-1B inflam inh = blocks inflammasome-driven IL-1 beta release | activity change, % at 57.5 µM | THP-1 LPS/ATP IL-1B secretion, AlphaLISA, 16 h; active compounds read low | actives 4.7% (n = 360,000); in the data active = activity change below about -50%; inconclusive = mostly about -30% to -49%
#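 THP-1 cells pretreated 1 hr with compounds (up to 57.5 uM final), then stimulated with LPS (250 ng/mL final) plus ATP (1.25 mM final); secreted IL-1B measured by AlphaLISA after 16 hr, decreased signal indicating inhibition.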
# TDP1 cell CPT = growth inhibition of DT40 Tdp1-/-;hTDP1 cells with camptothecin (screen for TDP1 inhibitors) | Potency, µM (titrated, usually from 46.2 µM), inactives show top-dose activity change, negative = growth inhibition, most hits filed as inhibitors | actives 12% (n = 420,000) | chicken DT40 Tdp1-/-;hTDP1 cells + 20 nM CPT, ATP luminescence, 48 h; also: potency is read from the fitted curve at half-maximal effect; nearly all actives have a fitted effect of over 55% in size
#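 Chicken DT40 Tdp1-/- cells stably complemented with human TDP1 were seeded at 400 cells/well in medium containing 20 nM camptothecin, exposed to pin-transferred compounds, and grown at 37 °C for at least 48 hr. Viability was read as ATP luminescence.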
# ELG1 repair inh = blocks ELG1-dependent DNA repair in HEK293T cells | HEK293T ELG1-luciferase reporter, luminescence, 16 h; DNA damage induced by 5-fluorouridine | Potency, µM (top dose mostly 46.1 µM), for inactives: at the highest dose activity change, negative = inhibition, most hits filed as inhibitors | actives 2.3% (n = 330,000); also: potency is read from the fitted curve at half-maximal effect; nearly all actives have a fitted effect of over 55% in size
#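 DMSO vehicle served as the neutral condition. Each well held 2,000 cells given 5-fluorouridine plus compound; after 16 hr at 37 °C/5% CO2, ONE-Glo was added and luciferase measured 30 min later.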
# TDP1 cell noCPT = qHTS for Inhibitors of human tyrosyl-DNA phosphodiesterase 1 (TDP1): qHTS in cells in absence of CPT | DT40 Tdp1-/- hTDP1 cells, no CPT, ATP luminescence, 48 h | Potency, µM (highest dose often 46.2 µM), for the others: top-dose activity change, negative = growth inhibition, most hits filed as inhibitors | actives 15% (n = 420,000) | AID 686978, 2013; also: potency is read from the fitted curve at half-maximal effect; nearly all actives have a fitted effect of over 55% in size
#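 Compound effects on proliferation are scored in DT40 Tdp1-/-;hTDP1 cells in the absence of CPT. ATP levels (CellTiter-Glo luminescence) are recorded after a ≥48 hr, 37 °C incubation.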
# VP16 counter = inhibits Gal4-VP16 luciferase reporter, ROR gamma counter-screen | Drosophila S2 Gal4-VP16 UAS-luciferase, luminescence, 20 h | Potency, µM (titrated, usually from 53.6 µM), for inactives: at the top dose activity, negative = inhibition, most hits filed as inhibitors | actives 3.5% (n = 310,000) | AID 2546;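 also: Gal4-VP16 expression switched on by copper sulfate through the metallothionein promoter; potency is read from the fitted curve at half-maximal effect; nearly all actives have a fitted effect of over 50% in size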
# The depositor's hits bear a star; ? = inconclusive; · = no result shown; [ ] = another dose, or the depositor's remark. In the library only some 21% were active in any assay of this set; here they are far more common. Unless noted, calls follow the shape of the dose curve; as a rule, active = well fitted curve in the direction sought with a large enough effect; inconclusive = small, poorly fitted or top-dose-only effect, or another doubt; inactive = no such curve, though single readings can be large; an effect the other way counts as inactive or inconclusive. % is scaled to controls: 0 for no effect and ±100 for the full control effect.
SMILES,RORg inh,IL-1B inflam inh,TDP1 cell CPT,ELG1 repair inh,TDP1 cell noCPT,VP16 counter
CCCCC(=O)NC(c1ccc(Cl)cc1Cl)c1ccc2cccnc2c1O (stereo not drawn),3.16µM*,179.2,6.51µM*,?,2.91µM*,3.16µM*
COc1ccccc1-c1cc(Nc2ccc(F)cc2)ncn1,19.1%,·,?,·,23.1µM*,?
Cc1cc(C)n(-c2nc(NCCCN(C)C)c3c4c(sc3n2)CCCC4)n1,3.98µM*,-28.4,?,0.0%,?,7.08µM*
COc1ccc(-n2c(CNC(=O)COc3ccc(Cl)cc3)n[nH]c2=S)cc1,-40.9%,33.2,3.5%,-4.2%,5.6%,16.3%
CC(C)c1ccc2[nH]c(O)c(N=NC(=O)c3cccc(S(=O)(=O)N4CCCCC4)c3)c2c1,?,17.1,11.6µM*,10.3µM*,9.2µM*,1.7%
O=C(NCc1nnc2n1CCN(Cc1cc(F)cc(F)c1)CC2)c1cccc(F)c1,·,·,4.11µM*,·,4.61µM*,·
CCN(Cc1ccccc1)C(=O)Cn1c(=O)n(-c2ccccc2)c(=O)c2c1c1cc(C)ccc1n2C,·,·,9.2µM*,·,3.66µM*,·
CCCCCCCCCCCCCCCC[n+]1ccc(C(N)=O)cc1,?,-102.5*,4.61µM*,4.8%,2.91µM*,-17.9%
COc1ccc(C(CCN2CCCC(C)C2)c2c(OC)cc(OC)c3c2OC(=O)CC3c2cc(OC)c(OC)c(OC)c2)cc1 (stereo not drawn),4.7%,-9.8,16.4µM*,17.5%,?,2.6%
Cc1cccc(-n2c(C)nc3cc(C(=O)NCC4CCCO4)ccc32)c1 (stereo not drawn),-1.4%,-22.2,-20.0%,6.6%,5.1%,14.0%
COc1ccc(Cn2c(=N)c(C(=O)NC3CCCCC3)cc3c(=O)n4ccccc4nc32)cc1,-3.6%,10.9,18.4µM*,?,8.2µM*,2.9%
Cc1csc(NC(=O)CSc2nnc(-c3ccoc3C)o2)n1,-7.5%,3.1,?,?,?,12.5%
Cc1nc2ccccc2c(=O)n1-c1ccc(NC(=O)c2cccc([N+](=O)[O-])c2)cc1,·,·,18.4µM*,·,20.6µM*,·
COCCOC(=O)c1[nH]c2c(c1C)C(=O)CC(c1cc(OC)c(OC)c(OC)c1)C2 (stereo not drawn),?,-21.4,3.66µM*,8.2µM*,2.91µM*,?
COc1ccc(C(O)c2nc(-c3cccc(CO)c3)cs2)cc1 (stereo not drawn),·,11.9,?,·,?,·
COc1cccc(C2=CC(c3ccccc3)n3nnnc3N2)c1 (stereo not drawn),?,7.3,5.8µM*,2.5%,3.66µM*,35.5µM*
CC(=O)Nc1cccc(/C(C)=N/NC(N)=S)c1,?,32.7,10.7%,-1.2%,-1.8%,10.8%
OC(c1ccccc1)c1nc(-c2cccc(F)c2)cs1 (stereo not drawn),·,4.5,-18.5%,·,-23.0%,·
CC(SC(C)C(=O)NN=Cc1cccc(F)c1)C(=O)NN=Cc1cccc(F)c1 (stereo not drawn),·,16.2,?,·,?,·
CCn1ncc(Br)c1C(=O)Nc1cc(C)on1,·,0.0,24.0%,-5.0%,5.6%,·
N#Cc1c(-c2ccccc2)ccn(Cc2ccc(Cl)cc2)c1=O,?,-5.4,?,18.6%,?,-0.8%
Clc1ccc(NCc2nc3ccccc3n2CCOc2ccccc2)cc1,·,·,13µM*,·,20.6µM*,·
O=C(NCCc1ccccc1)C1CCC(=O)N1C1CCCC1 (stereo not drawn),2.5%,-12.1,7.8%,5.2%,1.9%,-0.7%
COc1ccccc1N(CC(=O)Nc1ccc2c(c1)OCCO2)S(=O)(=O)c1ccc(C)cc1,9.9%,-9.6,?,-22.0%,9.2µM*,9.7%
CCCN1C(=O)/C(=N\OCC(=O)Nc2ccc(C(C)C)cc2)c2ccccc21,36.2%,?,-15.4%,-9.6%,?,-6.4%
SMILES,RORg inh,IL-1B inflam inh,TDP1 cell CPT,ELG1 repair inh,TDP1 cell noCPT,VP16 counter
CC(C)C(=O)Nc1ccc(-c2nc3ncccc3o2)cc1,?,?,0.3%,?,?,?
O=C(O)CCC(=O)C(=O)O,18.8%[10 µM],·,14.0%,·,9.4%,-9.5%
O=[N+]([O-])c1cc2c(cc1[N+](=O)[O-])OCCOCCOCCOCCO2,-19.4%,-85.7*,-21.9%,-17.8%,-1.7%,-8.9%
Cc1nc2c(c(C)nn2C(C)(C)C)c(C)c1CCC(=O)Nc1ccc(Br)cc1Br,·,·,?,·,25.9µM*,·
Cc1cccn2c(=O)c3cc(C(=O)NCc4ccco4)c(=N)n(CCc4ccccc4)c3nc12,-5.2%,-84.6*,-96.0%,0.0%,14.6µM*,-10.2%
O=C(NCc1ccccc1Cl)C1CCN(C(=O)c2sccc2-n2cccc2)CC1,17.4%,-19.9,-17.1%,?,-27.0%,1.1%
CC1(C(=O)NCc2cccc(C(F)(F)F)c2)CCN1Cc1cc2ccccc2o1 (stereo not drawn),·,?,25.9µM*,·,18.4µM*,·
CC(C)(C)c1ccccc1NC(=S)NCc1ccccc1,5.8%,-0.8,?,?,18.4µM*,?
CCO[C@@H]1OC(C(=O)N2CCN(Cc3ccccc3)CC2)=C[C@H](c2ccc(Br)cc2)[C@H]1CCCO,35.0%,-22.2,?,-8.6%,23.1µM*,-7.5%
CCCN(C)C1CN(Cc2cn(Cc3cccc(C(F)(F)F)c3)nn2)S(=O)(=O)C1 (stereo not drawn),·,2.8,-11.8%,·,-12.6%,·
C[C@H](CO)N1C[C@H](C)[C@@H](CN(C)C(=O)Nc2ccccc2)Oc2ccc(NC(=O)Cc3ccccc3)cc2C1=O,·,27.7,6.2%,4.5%,-9.2%,·
Cc1ccc(NC(=O)Cn2cc(S(=O)(=O)NC(C)C)c(S(=O)(=O)NC(C)C)c2)cc1Cl,·,·,?,·,-87.3%,·
CCOC(=O)C1=C(C)N(C)C(=S)NC1c1c(OCC)ccc2ccccc12 (stereo not drawn),2.82µM*,24.1,?,6.1%,-93.6%,17.8µM*
Cc1ccccc1OCCn1c(CCNC(=O)C(C)C)nc2ccccc21,?,11.2,-18.9%,13.0%,?,1.5%
CCC(C)NC(=O)C1CCN(S(=O)(=O)c2ccc3c(ccn3CC)c2)CC1 (stereo not drawn),·,·,-11.5%,·,-18.0%,·
O=C(NCc1ccccn1)Nc1ccc(F)cc1F,38.9%,-11.4,-12.3%,?,-1.2%,28.8%
CCCS(=O)(=O)NCCc1sc2nc(-c3ccc(F)cc3)nn2c1C,·,·,20.6µM*,·,14.6µM*,·
CCOC(=O)C(C)(C)N(Cc1cccc(C)c1)S(=O)(=O)c1cccc([N+](=O)[O-])c1,29.1%,1.3,?,-6.7%,?,-13.0%
